# Results taken from paper PMC7862700, “An all-to-all approach to the identification of sequence-specific readers for epigenetic DNA modifications on cytosine”.
# How the values were obtained:
# Assay in all cases: DAPPL (digital affinity profiling via proximity ligation, sequencing); 10 mM Tris-HCl pH 7.5, 50 mM NaCl, 1 mM DTT, 4% glycerol, room temperature, 30 min; GST-TFs on glutathione beads, 16-mer random dsDNA library, 0.1% formaldehyde crosslink after washing; high values mean tight binding
# [1] = molecular target: T1, FEV (Homo sapiens, UniProt Q99581 1-238); conditions: protein: recombinant; tags: N-terminal GST; dsDNA, one strand shown
# T1 sequence: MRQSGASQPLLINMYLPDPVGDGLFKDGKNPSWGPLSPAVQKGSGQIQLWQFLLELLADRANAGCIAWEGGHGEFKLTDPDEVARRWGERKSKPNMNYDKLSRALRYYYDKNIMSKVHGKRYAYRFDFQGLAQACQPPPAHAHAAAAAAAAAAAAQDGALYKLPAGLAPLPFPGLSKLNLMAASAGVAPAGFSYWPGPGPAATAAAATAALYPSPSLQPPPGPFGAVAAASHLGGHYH
# Procedure, shortened: (§1)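 Binding signal is each hexamer's read frequency for a factor divided by its frequency in the tag-only sample. The factors were GST-fused human transcription factors from yeast, captured on glutathione beads, DNA-barcoded and pooled with that sample. Pools were incubated with 200 nmole of a random double-stranded 16-mer DNA library in Tris/NaCl/DTT/glycerol buffer at room temperature for 30 min, then washed, crosslinked with 0.1% formaldehyde, proximity-ligated with BsaI/T4 ligase (1 h, 37 °C), PCR-amplified and sequenced on an Illumina NextSeq500.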
# [2] = molecular target: ETV5 (Homo sapiens, UniProt P41161 1-510); conditions: protein: recombinant; tags: N-terminal GST; dsDNA, one strand shown
# Procedure, shortened: as §1
# [3] = molecular target: HSF1 (Homo sapiens, UniProt Q00613 1-529); conditions: protein: recombinant; tags: N-terminal GST; chain copies: 3; dsDNA, one strand shown
# Procedure, shortened: as §1
# [4] = molecular target: T2, SPIC (Homo sapiens, UniProt Q8N5J4 1-248); conditions: protein: recombinant; tags: N-terminal GST; dsDNA, one strand shown
# T2 sequence: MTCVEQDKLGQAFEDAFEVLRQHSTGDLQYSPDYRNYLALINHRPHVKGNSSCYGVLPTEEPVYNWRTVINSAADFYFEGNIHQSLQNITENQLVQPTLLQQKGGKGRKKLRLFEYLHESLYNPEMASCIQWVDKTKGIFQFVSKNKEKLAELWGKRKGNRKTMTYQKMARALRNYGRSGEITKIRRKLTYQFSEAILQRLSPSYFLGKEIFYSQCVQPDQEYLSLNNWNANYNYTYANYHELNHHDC
# Procedure, shortened: as §1
# [5] = molecular target: ELF4 (Homo sapiens, UniProt Q99607 1-663); conditions: protein: recombinant; tags: N-terminal GST; dsDNA, one strand shown
# Procedure, shortened: as §1
# [6] = molecular target: T3, ELK4 (Homo sapiens, UniProt P28324-2 1-405); conditions: protein: recombinant; tags: N-terminal GST; dsDNA, one strand shown
# T3 sequence: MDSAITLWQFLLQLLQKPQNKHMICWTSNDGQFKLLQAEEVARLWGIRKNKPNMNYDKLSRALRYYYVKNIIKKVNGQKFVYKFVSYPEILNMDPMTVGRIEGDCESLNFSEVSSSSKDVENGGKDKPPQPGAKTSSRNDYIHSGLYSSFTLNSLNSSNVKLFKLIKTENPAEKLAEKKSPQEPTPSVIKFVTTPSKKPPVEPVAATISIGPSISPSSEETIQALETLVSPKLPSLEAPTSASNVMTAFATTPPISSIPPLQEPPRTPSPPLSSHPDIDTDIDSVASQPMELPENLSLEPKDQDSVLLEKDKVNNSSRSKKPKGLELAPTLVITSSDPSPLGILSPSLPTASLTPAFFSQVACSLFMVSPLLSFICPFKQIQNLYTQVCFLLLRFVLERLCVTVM
# Procedure, shortened: as §1
# [7] = molecular target: T4, ETV2 (Homo sapiens, UniProt O00321 1-342); conditions: protein: recombinant; tags: N-terminal GST; dsDNA, one strand shown
# T4 sequence: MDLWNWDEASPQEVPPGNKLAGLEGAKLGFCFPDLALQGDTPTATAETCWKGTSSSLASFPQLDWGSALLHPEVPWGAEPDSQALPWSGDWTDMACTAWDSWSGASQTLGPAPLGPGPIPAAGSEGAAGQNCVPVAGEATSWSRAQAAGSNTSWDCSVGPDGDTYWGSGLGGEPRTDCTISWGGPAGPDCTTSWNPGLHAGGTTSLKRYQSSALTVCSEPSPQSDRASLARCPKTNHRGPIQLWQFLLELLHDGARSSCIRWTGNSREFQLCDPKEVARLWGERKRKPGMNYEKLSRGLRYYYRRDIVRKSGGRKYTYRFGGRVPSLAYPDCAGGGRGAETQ
# Procedure, shortened: as §1
# [8] = molecular target: T5, ELF3 (Homo sapiens, UniProt P78545 1-371); conditions: protein: recombinant; tags: N-terminal GST; dsDNA, one strand shown
# T5 sequence: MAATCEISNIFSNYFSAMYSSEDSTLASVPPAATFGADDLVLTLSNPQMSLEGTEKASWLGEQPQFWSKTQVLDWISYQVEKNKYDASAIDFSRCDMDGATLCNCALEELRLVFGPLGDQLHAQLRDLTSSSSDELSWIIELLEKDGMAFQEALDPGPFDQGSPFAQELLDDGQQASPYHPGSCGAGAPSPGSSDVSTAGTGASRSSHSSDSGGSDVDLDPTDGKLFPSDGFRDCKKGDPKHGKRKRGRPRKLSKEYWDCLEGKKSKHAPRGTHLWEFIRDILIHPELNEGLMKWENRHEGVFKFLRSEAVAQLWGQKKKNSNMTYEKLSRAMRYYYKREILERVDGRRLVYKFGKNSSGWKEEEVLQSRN
# Procedure, shortened: as §1
# [9] = molecular target: CRX (Homo sapiens, UniProt O43186 1-299); conditions: protein: recombinant; tags: N-terminal GST; dsDNA, one strand shown
# Procedure, shortened: as §1
# [10] = molecular target: ETV1 (Homo sapiens, UniProt P50549 1-477); conditions: protein: recombinant; tags: N-terminal GST; dsDNA, one strand shown
# Procedure, shortened: as §1
# Sequence of CRX (O43186 whole entry): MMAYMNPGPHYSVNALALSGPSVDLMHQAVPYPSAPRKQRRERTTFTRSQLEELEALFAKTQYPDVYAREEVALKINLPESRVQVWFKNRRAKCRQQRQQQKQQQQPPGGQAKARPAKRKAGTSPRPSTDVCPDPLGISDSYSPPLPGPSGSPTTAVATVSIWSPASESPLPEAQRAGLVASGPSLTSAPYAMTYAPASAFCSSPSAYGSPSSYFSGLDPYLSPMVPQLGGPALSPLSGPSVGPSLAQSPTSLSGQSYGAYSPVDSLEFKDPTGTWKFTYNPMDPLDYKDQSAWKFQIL
# Sequence of ELF4 (Q99607 whole entry): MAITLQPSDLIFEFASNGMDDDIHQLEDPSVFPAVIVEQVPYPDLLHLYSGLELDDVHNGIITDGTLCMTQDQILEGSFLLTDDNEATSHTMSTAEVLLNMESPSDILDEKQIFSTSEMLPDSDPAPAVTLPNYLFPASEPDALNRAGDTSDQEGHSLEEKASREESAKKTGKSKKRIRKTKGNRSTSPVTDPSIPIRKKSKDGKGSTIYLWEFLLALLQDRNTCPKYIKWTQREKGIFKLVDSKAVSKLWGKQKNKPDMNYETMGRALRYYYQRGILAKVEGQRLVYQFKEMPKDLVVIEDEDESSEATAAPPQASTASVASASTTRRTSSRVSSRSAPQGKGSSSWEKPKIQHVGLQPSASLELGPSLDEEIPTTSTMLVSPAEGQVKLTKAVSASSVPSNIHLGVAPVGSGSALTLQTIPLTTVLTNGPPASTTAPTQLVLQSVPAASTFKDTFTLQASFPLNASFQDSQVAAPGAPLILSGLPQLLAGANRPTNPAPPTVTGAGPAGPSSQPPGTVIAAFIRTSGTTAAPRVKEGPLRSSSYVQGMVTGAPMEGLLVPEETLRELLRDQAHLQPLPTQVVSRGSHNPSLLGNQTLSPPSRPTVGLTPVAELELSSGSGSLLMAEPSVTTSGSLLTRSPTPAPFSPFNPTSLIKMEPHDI
# Sequence of ETV1 (P50549 whole entry): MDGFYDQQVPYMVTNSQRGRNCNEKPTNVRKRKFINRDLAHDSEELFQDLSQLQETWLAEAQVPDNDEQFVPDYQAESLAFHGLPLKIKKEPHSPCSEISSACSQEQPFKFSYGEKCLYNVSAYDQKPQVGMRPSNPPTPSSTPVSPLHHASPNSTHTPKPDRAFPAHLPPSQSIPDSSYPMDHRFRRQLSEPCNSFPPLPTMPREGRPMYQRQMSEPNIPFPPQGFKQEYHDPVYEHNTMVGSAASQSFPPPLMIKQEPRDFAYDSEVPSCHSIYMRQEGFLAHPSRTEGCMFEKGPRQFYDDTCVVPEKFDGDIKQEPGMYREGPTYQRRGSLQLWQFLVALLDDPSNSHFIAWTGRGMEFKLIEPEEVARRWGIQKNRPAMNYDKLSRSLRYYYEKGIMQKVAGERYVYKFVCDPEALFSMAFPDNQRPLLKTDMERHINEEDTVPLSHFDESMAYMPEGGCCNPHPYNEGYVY
# Sequence of ETV5 (P41161 whole entry): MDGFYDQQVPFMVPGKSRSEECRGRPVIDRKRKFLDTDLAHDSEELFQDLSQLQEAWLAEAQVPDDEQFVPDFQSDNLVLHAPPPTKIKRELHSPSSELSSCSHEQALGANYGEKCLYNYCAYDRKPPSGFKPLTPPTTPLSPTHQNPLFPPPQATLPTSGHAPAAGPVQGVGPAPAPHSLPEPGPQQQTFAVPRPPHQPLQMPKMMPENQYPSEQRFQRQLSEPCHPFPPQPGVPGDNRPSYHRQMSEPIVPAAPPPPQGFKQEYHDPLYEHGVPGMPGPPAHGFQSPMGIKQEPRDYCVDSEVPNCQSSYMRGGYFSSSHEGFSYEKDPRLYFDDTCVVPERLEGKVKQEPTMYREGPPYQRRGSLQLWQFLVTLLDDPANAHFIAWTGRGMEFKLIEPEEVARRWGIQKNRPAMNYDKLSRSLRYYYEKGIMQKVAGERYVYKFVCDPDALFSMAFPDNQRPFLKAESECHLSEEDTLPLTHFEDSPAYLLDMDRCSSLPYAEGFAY
# Sequence of HSF1 (Q00613 whole entry): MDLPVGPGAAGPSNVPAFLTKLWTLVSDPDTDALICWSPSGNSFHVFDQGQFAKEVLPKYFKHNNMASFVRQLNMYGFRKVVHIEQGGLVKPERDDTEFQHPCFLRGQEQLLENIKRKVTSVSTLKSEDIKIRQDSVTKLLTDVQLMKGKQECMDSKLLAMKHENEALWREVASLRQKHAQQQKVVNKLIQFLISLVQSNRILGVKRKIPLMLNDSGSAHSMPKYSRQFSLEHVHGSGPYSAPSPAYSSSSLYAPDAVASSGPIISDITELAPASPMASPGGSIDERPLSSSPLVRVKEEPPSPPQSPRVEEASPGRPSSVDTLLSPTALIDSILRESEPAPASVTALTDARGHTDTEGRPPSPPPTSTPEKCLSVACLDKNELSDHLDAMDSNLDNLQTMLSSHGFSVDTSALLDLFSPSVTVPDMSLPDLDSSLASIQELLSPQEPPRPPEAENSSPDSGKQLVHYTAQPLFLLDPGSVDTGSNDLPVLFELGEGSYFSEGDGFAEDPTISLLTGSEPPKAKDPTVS
sequence,measurement,setting,value
TACGCC,binding signal,[1],"1.25 fold enrichment (6-mer frequency, TF over GST control)"
same,binding signal,[2],"1.26 fold enrichment (6-mer frequency, TF over GST control)"
same,binding signal,[3],"1.17 fold enrichment (6-mer frequency, TF over GST control)"
same,binding signal,[4],"1.32 fold enrichment (6-mer frequency, TF over GST control)"
same,binding signal,[5],"1.29 fold enrichment (6-mer frequency, TF over GST control)"
same,binding signal,[6],"1.24 fold enrichment (6-mer frequency, TF over GST control)"
same,binding signal,[7],"1.02 fold enrichment (6-mer frequency, TF over GST control)"
same,binding signal,[8],"1.14 fold enrichment (6-mer frequency, TF over GST control)"
same,binding signal,[9],"1.2 fold enrichment (6-mer frequency, TF over GST control)"
same,binding signal,[10],"1.22 fold enrichment (6-mer frequency, TF over GST control)"
